Results filed as inconclusive are left out. Activity calls are given as the source filed them. Rule for the calls: active = hit-call score of the fitted dose curve at least 0.9, where 1 is the maximum; inconclusive = response in the unintended direction; inactive = score below 0.9.
Each molecule was assayed on ABC Transporter (ABCB1), ABCB1 (gene 5243) (assay: CLD_ABCB1_6hr: CellzDirect (CLD) Gene Expression Assay for ABC Transporter (ABCB1) at 6 hours (AID 2283659);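 note: hits raise ABCB1 transcript above the DMSO vehicle baseline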).
Experimental: CLD_6hr is a cell-based, multiplexed-readout assay that uses hepatocyte, a human liver primary cell, with measurements taken at 6 hours after chemical dosing in a 96-well plate.CLD_ABCB1_6hr is one of 16 assay component(s) measured or calculated from the CLD_6hr assay. It is designed to make measurements of mRNA induction, a form of inducible reporter, as detected with chemiluminescence signals by Quantitative Nuclease Protection Assay (qNPA) technology.Data from the assay component CLD_ABCB1_6hr was analyzed at the endpoint, CLD_ABCB1_6hr, in the positive analysis fitting direction relative to DMSO as the negative control and baseline of activity. Using a type of inducible reporter, gain-of-signal activity can be used to understand changes in the reporter gene as they relate to the gene ABCB1. Furthermore, this assay endpoint can be referred to as a primary readout. To generalize the intended target to other relatable targets, this assay endpoint is annotated to the transporter intended target family, where subfamily is ABC transporter.
Human hepatocyte cultures were treated daily for two consecutive days with fresh dosing solutions containing appropriate concentrations of the 320 ToxCast chemicals (chemical identities were blinded to CellzDirect and other ToxCast collaborators), vehicle control (0.2% DMSO), and positive control inducers as summarized in Table 1. Due to the large number of treatment groups and chemicals examined, the ToxCast chemicals were divided into two groups (spanning two independent cultures of hepatocytes from separate donor preparations (Hu778: ToxCast plates 1 and 2; Hu776: ToxCast plates 3 and 4). Each preparation of human hepatocyte cultures was treated with respective vehicle control, medium only control, set of six positive controls/reference chemicals for the five hepatic receptor pathways, and a subset of eight of the ToxCast chemicals (indoxacarb, pyrithiobac-sodium, norflurazon, cyhalofop-butyl, methomyl, thiram, acetochlor, and propiconazole). These replicate data, coupled with internal replicates designed within the blinded ToxCast chemical library, provided additional data to evaluate interindividual differences between hepatocyte preparations and their potential impact on chemical profiles.Cell morphology and integrity were evaluated using phase-contrast microscopy as an indicator of hepatocyte cell health (Tyson & Green, 1987). Cultures for each treatment group (i.e., media, vehicle [0.2% DMSO], positive control inducers [multiple concentrations], and the ToxCast chemicals [multiple concentrations]) were observed and cell morphology was assessed relative to vehicle control cultures at each harvest time point (0, 6, 24, or 48 h). […] Images were evaluated at the conclusion of the study to assess changes in cell integrity and account for the effects of chemical exposure on uncharacteristic changes in concentration-dependent gene expression profiles. The results from these determinations of apparent cytotoxicity were annotated (yes/no) alongside the corresponding qNPA data for reference.At the conclusion of each treatment period, hepatocyte cultures (96-well) were washed with 1 volume of HBSS, lysed by addition of 25 ul ArrayPlate lysis buffer (HTG, Tucson, AZ), and 70 ul/well of Denaturation Oil, denatured by incubation at 95C for 10 min, and frozen at approximately -70C until analysis by nuclease protection assay (qNPA) (Roberts et al., 2007). For qNPA analysis, cell lysates were thawed at 50C for approximately 30 min, qNPA probes were added, and samples were incubated at 95C for 10 min to begin the detection process by denaturing the target RNA, dissociating the duplexes and secondary structure hybridization. At the conclusion of the hybridization period, S1 nuclease reagent was added to each sample to digest all nonprotected nucleotides at 50C for 60-90 min. […]

Row | SMILES | outcome
1 | CC(C)Oc1cccc(NC(=O)c2ccccc2C(F)(F)F)c1 | inactive
2 | Cc1ccc(N=CN(C)C=Nc2ccc(C)cc2C)c(C)c1 | inactive
3 | O=C1C2CC=CCC2C(=O)N1SC(Cl)(Cl)Cl (stereo not given) | inactive
4 | O=C(O)c1c(Cl)ccc2cc(Cl)cnc12 | inactive
5 | CC(C)N1C(=O)N(c2ccccc2)CSC1=NC(C)(C)C | inactive
6 | N#Cc1c(Cl)cccc1Cl | inactive
7 | Nc1c(Cl)c(F)nc(OCC(=O)O)c1Cl | inactive
8 | CC(C)C1(C)N=C(c2ncccc2C(=O)O)NC1=O (stereo not given) | inactive
9 | CCNP(=S)(OC)O/C(C)=C/C(=O)OC(C)C (stereo not given) | inactive
10 | CCCCC(O)(Cn1cncn1)c1ccc(Cl)cc1Cl (stereo not given) | inactive
11 | CCOc1nc(F)cc2nc(S(=O)(=O)Nc3c(Cl)cccc3Cl)nn12 | inactive
12 | CCCC(=NOCC)C1=C(O)CC(CC(C)SCC)CC1=O (stereo not given) | inactive
13 | COP(=O)(OC)O/C(C)=C/C(=O)N(C)C | inactive
14 | CO/N=C(/C1=NOCCO1)c1ccccc1Oc1ncnc(Oc2ccccc2Cl)c1F | inactive
15 | Cc1cnc(C2=NC(C)(C(C)C)C(=O)N2)c(C(=O)O)c1 (stereo not given) | inactive
16 | CC(C)(C)C(=O)C(Oc1ccc(Cl)cc1)n1cncn1 (stereo not given) | inactive
17 | CCCN(CC)CC1COC2(CCC(C(C)(C)C)CC2)O1 (stereo not given) | inactive
18 | CCOC(=O)C(C)OC(=O)c1cc(Oc2ccc(C(F)(F)F)cc2Cl)ccc1[N+](=O)[O-] (stereo not given) | inactive
19 | Cc1c(COC(=O)[C@@H]2[C@H](/C=C(\Cl)C(F)(F)F)C2(C)C)cccc1-c1ccccc1 | inactive
20 | CCOc1cc(C(C)(C)C)ccc1C1COC(c2c(F)cccc2F)=N1 (stereo not given) | inactive

Row | SMILES | outcome
21 | COP(=S)(OC)SCn1nnc2ccccc2c1=O | inactive
22 | N#CN=C1SCCN1Cc1ccc(Cl)nc1 | inactive
23 | COCC(C)N(C(=O)CCl)c1c(C)csc1C (stereo not given) | inactive
24 | CC(C)=CC1C(C(=O)OCc2coc(Cc3ccccc3)c2)C1(C)C (stereo not given) | inactive
25 | Cc1nc(N(C)C)nc(OC(=O)N(C)C)c1C | inactive
26 | CCSC(=O)N1CCCCCC1 | inactive
27 | C=C(C)CN(CC)c1c([N+](=O)[O-])cc(C(F)(F)F)cc1[N+](=O)[O-] | inactive
28 | COCc1cnc(C2=NC(C)(C(C)C)C(=O)N2)c(C(=O)O)c1 (stereo not given) | inactive
29 | COC(=O)N(C(=O)N1CO[C@@]2(C(=O)OC)Cc3cc(Cl)ccc3C2=N1)c1ccc(OC(F)(F)F)cc1 | inactive
30 | COP(=S)(OC)Oc1ccc([N+](=O)[O-])c(C)c1 | inactive
31 | COCC(=O)N(c1c(C)cccc1C)C(C)C(=O)OC (stereo not given) | inactive
32 | CC(C)Nc1nc(Cl)nc(NC(C)C)n1 | inactive
33 | CCOc1nc(C(Cl)(Cl)Cl)ns1 | inactive
34 | CN=C=S | inactive
35 | CC(C)NC(=O)N1CC(=O)N(c2cc(Cl)cc(Cl)c2)C1=O | inactive
36 | CC1(C)C(C(=O)OC(C#N)c2cccc(Oc3ccccc3)c2)C1(C)C (stereo not given) | inactive
37 | Clc1cccc(C(Cl)(Cl)Cl)n1 | inactive
38 | CC1(C)CCC(=Cc2ccc(Cl)cc2)C1(O)Cn1cncn1 (stereo not given) | inactive
39 | Nc1c(Cl)c(Cl)nc(C(=O)O)c1Cl | inactive
40 | O=C(Nc1ccccc1-c1ccc(Cl)cc1)c1cccnc1Cl | inactive
